Experimental data reported in PubChem BioAssay.

Target: 6-phosphogluconate dehydrogenase, decarboxylating (Homo sapiens) (UniProt P52209)
Experiment: inhibition of human phosphogluconate dehydrogenase – biochemical, recombinant enzyme, NADPH absorbance, primary screen (AID 1159550)
Details: recombinant 6PGD, NADPH absorbance 341 nm; at 10 µM; active compounds read high

6-phosphogluconate dehydrogenase, decarboxylating (Homo sapiens), sequence (P52209 whole entry, looked up): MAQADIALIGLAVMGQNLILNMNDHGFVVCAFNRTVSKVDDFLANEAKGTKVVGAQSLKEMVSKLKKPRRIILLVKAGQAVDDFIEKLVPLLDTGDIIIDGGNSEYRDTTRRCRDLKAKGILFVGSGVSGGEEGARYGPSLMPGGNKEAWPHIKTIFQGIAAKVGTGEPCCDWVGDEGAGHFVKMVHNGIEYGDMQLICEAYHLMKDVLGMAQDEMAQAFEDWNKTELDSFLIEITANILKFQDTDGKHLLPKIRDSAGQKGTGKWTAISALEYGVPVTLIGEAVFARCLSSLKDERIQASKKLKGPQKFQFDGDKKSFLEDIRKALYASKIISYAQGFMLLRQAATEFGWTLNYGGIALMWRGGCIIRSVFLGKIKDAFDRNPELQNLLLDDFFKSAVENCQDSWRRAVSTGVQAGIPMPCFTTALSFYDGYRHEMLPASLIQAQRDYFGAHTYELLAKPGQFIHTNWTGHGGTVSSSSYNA

inhibition, inactive:
COc1ccc(-c2cc(=O)c3c(OC)c(OC)c(OC)c(OC)c3o2)cc1OC 2.3%
C[C@H](CCC(=O)O)[C@H]1CC[C@H]2[C@@H]3C=C[C@@H]4C[C@H](O)CC[C@]4(C)[C@H]3CC[C@]12C 3.87%
CC(C)NCC(O)COc1cccc2ccccc12 (centres undefined) 13.6%
CC(=O)OC1CCC2(C)C(=CCC3C2CCC2(C)C(C(C)CCCC(C)C)CCC32)C1 (centres undefined) 13.3%
COC(=O)[C@H](c1ccccc1Cl)N1CCc2sccc2C1 3.19%
C[N+]1(C)CCCC(OC(=O)C(O)(c2ccccc2)c2ccccc2)C1 (centres undefined) -19.7%
O=C(O)Cc1cc(I)c(Oc2cc(I)c(O)c(I)c2)c(I)c1 -3.72%
O=c1c(O)cccc2c([C@H]3Oc4cc(O)cc(O)c4C[C@H]3O)cc(O)c(O)c12 3.21%
C/C=C(\C)C(=O)O[C@@H]1[C@@H]2C=C3[C@@H]4CC(=O)O[C@@H](C5=CC(O)OC5=O)[C@]4(C)CC[C@@H]3[C@@](C)(C2=O)[C@@H]([C@@H](O)C(=O)OC)C1(C)C (some centres undefined) 0.726%
O=C(O)C(O)C(O)C(=O)O (centres undefined) 6.59%
O=[N+]([O-])c1cccc2cn[nH]c12 -14.4%
C[C@H]1COc2c(N3CCN(C)CC3)c(F)cc3c(=O)c(C(=O)O)cn1c23 0.836%
CC(C)NCC(O)COc1ccc(CC(N)=O)cc1 (centres undefined) -17.1%
CNCCC(Oc1ccc(C(F)(F)F)cc1)c1ccccc1 (centres undefined) 19%
CC1=C(/C=C/C(C)=C/C=C/C(C)=C\C(=O)O)C(C)(C)CCC1 16.8%
CCc1ccc(CCOc2ccc(CC3SC(=O)NC3=O)cc2)nc1 (centres undefined) 6.81%
O=C(Oc1cc([C@H]2Oc3cc(O)cc(O)c3C[C@H]2O)cc2c([C@H]3Oc4cc(O)cc(O)c4C[C@H]3O)cc(O)c(OC(=O)c3cc(O)c(O)c(O)c3)c2c1=O)c1cc(O)c(O)c(O)c1 -0.352%
CC(=O)Oc1ccc2c(c1)CC[C@@H]1[C@@H]2CC[C@]2(C)C(=O)CC[C@@H]12 -18%
C=C[C@@H](C1=CC(=O)C(OC)=CC1=O)c1ccccc1 -0.743%
COC(=O)C[C@H]1C(C)(C)C(=O)[C@@H]2CC3=C4CC(=O)O[C@@H](c5ccoc5)[C@]4(C)CC[C@@H]3C1(C)C2=O -2.15%
O[C@@H]1[C@@H](O)[C@@H]2OC[C@@H](O2)[C@H]1O -10.4%
C=CC(C1=CC(=O)C(OC)=C(OC)C1=O)c1ccccc1 (centres undefined) 3.55%
COc1ccc(C[C@H](N)C(=O)N[C@H]2[C@@H](O)[C@H](n3cnc4c(N(C)C)ncnc43)O[C@@H]2CO)cc1 -10.2%
CC[C@H]1OC(=O)[C@H](C)[C@@H](O[C@H]2C[C@@](C)(OC)[C@@H](O)[C@H](C)O2)[C@H](C)[C@@H](O[C@@H]2O[C@H](C)C[C@H](N(C)C)[C@H]2O)[C@](C)(OC)C[C@@H](C)C(=O)[C@H](C)[C@@H](O)[C@]1(C)O 2.59%
C=C[C@@H]1CN2CC[C@@H]1C[C@@H]2[C@@H](O)c1ccnc2ccc(OC)cc12 8.78%

System: not listed separately
Experiment: modulation of C. elegans fzo-1 (AID 1259413; call rule not given here;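 note: fzo-1 mutant C. elegans worms in liquid wells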)
Details: C. elegans fzo-1 modulator screen, mean read-out; active compounds read high

Mean signal, inactive:
CS(=O)(=O)c1ccc(C2=C(c3ccccc3)C(=O)OC2)cc1 215
Cc1cccc(C)c1NC(=O)C1CCCCN1C (centres undefined) 253
COc1ccc(/C=C/C(=O)Nc2ccccc2C(=O)O)cc1OC 225
CCCCC(=O)N(Cc1ccc(-c2ccccc2-c2nn[nH]n2)cc1)[C@H](C(=O)O)C(C)C 250
CC(C(=O)O)c1ccc(-c2ccccc2)c(F)c1 (centres undefined) 239
Nc1ncnc2c1ncn2[C@@H]1O[C@H](CO)[C@@H](O)[C@@H]1O 237
CN(C)c1nc(N(C)C)nc(N(C)C)n1 270
Cc1occc(=O)c1O 263
COc1ccc(-c2cc(=O)c3c(OC)c(OC)c(OC)c(OC)c3o2)cc1OC 277
CC(C)NCC(O)COc1cccc2ccccc12 (centres undefined) 249
COC(=O)[C@H](c1ccccc1Cl)N1CCc2sccc2C1 252
C[N+]1(C)CCCC(OC(=O)C(O)(c2ccccc2)c2ccccc2)C1 (centres undefined) 266
O=[N+]([O-])c1cccc2cn[nH]c12 242
C[C@H]1COc2c(N3CCN(C)CC3)c(F)cc3c(=O)c(C(=O)O)cn1c23 274
CC(C)NCC(O)COc1ccc(CC(N)=O)cc1 (centres undefined) 244
CNCCC(Oc1ccc(C(F)(F)F)cc1)c1ccccc1 (centres undefined) 190
CC1=C(/C=C/C(C)=C/C=C/C(C)=C\C(=O)O)C(C)(C)CCC1 236
CCc1ccc(CCOc2ccc(CC3SC(=O)NC3=O)cc2)nc1 (centres undefined) 259
CC[C@H]1OC(=O)[C@H](C)[C@@H](O[C@H]2C[C@@](C)(OC)[C@@H](O)[C@H](C)O2)[C@H](C)[C@@H](O[C@@H]2O[C@H](C)C[C@H](N(C)C)[C@H]2O)[C@](C)(OC)C[C@@H](C)C(=O)[C@H](C)[C@@H](O)[C@]1(C)O 229
